Shown are actives, neighbours in structure and some others; about 8% of the full set was active somewhere.
SW480 rerep: inducers of DNA re-replication in SW480 colon cancer cells. SW480 DNA re-replication, Hoechst DNA content imaging, 48 h. Potency, µM (doses to about 46.1 µM), usual class: activators. actives 1.8% (n = 340,000). AID 624297; note: nearly all actives have a fitted effect of over 55% in size
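Hoechst fluorescence of nuclei (405 nm excitation, 500-530 nm emission) measured by plate-scanning imager after 48 hr compound exposure at 37 C; re-replication scored as increased number of nuclei with elevated intensity.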
MCF10A rerep: induces DNA re-replication in MCF 10a normal breast cells. MCF 10A DNA re-replication, Hoechst nuclear intensity, 48 h. actives 2.9% (n = 350,000). AID 624296. Potency, µM (highest dose often 46.1 µM), most hits filed as activators; note: nearly all actives have a fitted effect of over 50% in size
KB-V1 cytotox: kills drug-selected multidrug resistant KB-V1 cells | actives 3.4% (n = 400,000) | Potency, µM (titrated, usually from 46.1 µM), usual class: cytotoxic | KB-V1 MDR cells viability, CellTiter-Glo, 72 h | AID 1347076; note: nearly all actives have a fitted effect of over 60% in size
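KB-V1 MDR subline cells in DMEM (phenol-red free, 10% FBS) exposed to compounds in qHTS concentration series for 72 h at 37 degrees C. Viability read by CellTiter-Glo luminescence; concentration-effect curves fitted after normalization and correction.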
KB-3-1 tox: KB-3-1 parental cell cytotoxicity | KB-3-1 viability, CellTiter-Glo ATP luminescence, 72 h | Potency, µM (series often up to 46.1 µM), usual class: cytotoxic | actives 1.4% (n = 400,000) | AID 1347075; note: nearly all actives have a fitted effect of over 60% in size
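72 h, 37 °C compound treatment of KB-3-1 parental cells; CellTiter-Glo added, 10 min, luminescence read. Data corrected against DMSO-only plates and normalized before curve fitting.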
HT1080 IDH1KD tx: kills HT-1080 cells with IDH1 knockdown; HT-1080 IDH1 knockdown viability, ATP luminescence, 48 h; Potency, µM (titrated, usually from 46.1 µM), hits mostly cytotoxic; actives 2% (n = 360,000); AID 686971
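IDH1KD HT-1080 cells, 750/well, RPMI + 5% FBS; compound pinned after 2 h settling; 48 h, 37 °C; CellTiter-Glo luminescence; % activity normalised to DMSO and no-cell wells; curves fitted, classed by r2 and efficacy.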
HT1080NT lethal: kills 2HG-producing HT-1080-NT fibrosarcoma cells; HT-1080-NT fibrosarcoma viability, CellTiter-Glo ATP luminescence, 48 h; Potency, µM (series often up to 46.1 µM), most hits filed as cytotoxic; actives 1.6% (n = 360,000);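 note: NT is the 2HG producing partner of a matched IDH1 knockdown line; nearly all actives have a fitted effect of over 55% in size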
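Read-out is CellTiter-Glo luminescence after 10 minutes at room temperature, following 48 hours' compound treatment of HT-1080-NT cells (750 cells/well, RPMI, 5% FBS, 37 degrees C).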
Numbers stand for hits; . = inactive; ? = inconclusive; / = not tested or not shown; ! = not active in a repeat; [ ] = remark or other dose. Calls come from the whole dose curve; as a rule, active = well fitted curve in the direction sought with a large enough effect; inconclusive = small, poorly fitted or top-dose-only effect, or another doubt; inactive = no such curve, though single readings can be large; an effect the other way counts as inactive or inconclusive.

SMILES	SW480 rerep	MCF10A rerep	KB-V1 cytotox	KB-3-1 tox	HT1080 IDH1KD tx	HT1080NT lethal
Cc1ccc(Cl)cc1N1CCN(S(=O)(=O)c2ccc3c(c2)C(C(C)C)C(=O)N3)CC1 (stereo not drawn)	/	/	?	.	/	/
CC1CN(c2ncnc3c2c(-c2ccccc2)cn3-c2ccc(F)cc2)CC(C)O1 (stereo not drawn)	.	?	?	.	?	?
CC(C)Sc1nsc2nc(=O)c(/C=C3\C=Nc4ccccc43)c(N)n12	?	18µM	.	.	.	.
O=C(COc1ccccc1)N/N=C/c1sc(=O)n(Cc2cccc(C(=O)O)c2)c1Cl	.	.	.	.	.	.
O=C(CSc1nc(-c2cccs2)nc2cc(=O)[nH]n12)Nc1ccccc1Cl	/	/	.	.	/	/
CCN1CCN(Cc2ccc(NC(=O)c3ccc(C)c(NC(=O)c4cccc5[nH]ccc45)c3)cc2C(F)(F)F)CC1	3.3µM	?	?	16µM!	?	?
COCc1c(C(=O)N2CCN(Cc3ccc4c(c3)OCO4)CC2)oc2ccccc12	?	.	.	?	.	.[9.24 µM]
Cc1ccc(NC(=S)N(CCCN2CCC(C)CC2)Cc2ccco2)cc1C	.	?	23µM	.	.	.
CCc1ccc(-c2cc(C(F)(F)F)n3nc(C(=O)Nc4c(C)nn(Cc5ccccc5Cl)c4C)cc3n2)s1	10.3µM	3.26µM	?	.	.	.
CCOC(=O)Cc1nn(Cc2nc(-c3ccc(C)cc3)cs2)c(=O)c2ccccc12	.	.	?	.	.	16µM
COc1ccc(NC(=O)CN2C(=O)NC3(CCCC3)C2=O)c(OC)c1	.	.	.	.	.	.
C/C(=N\OCC(=O)Nn1c(C)nc2ccccc2c1=O)c1cccs1	.	.	.	.	.	.
Cc1cc(C)cc(C(=O)NCCc2sc(-c3ccc(F)cc3)nc2C)c1	/	/	?	.	/	/
N#C/C(=C\c1ccccc1OCc1ccc(C(=O)O)cc1)C(=O)Nc1ccc(O)cc1	.	23µM	.	.	.	.
O=C(C1CCCCN1S(=O)(=O)c1ccccc1)N1CCN(Cc2ccccc2)CC1 (stereo not drawn)	.	.	.	?	.	.
CCN(CC)c1ccc2cc(C(N)=O)c(=N)oc2c1	?	18µM	?	.	.	.
Oc1c(Br)cc(Br)cc1CNc1ccc(F)cc1	.	?	.	.	?	?
COc1ccccc1N1CCN(C(=O)/C=C/c2cccc([N+](=O)[O-])c2)CC1	.	.	.	.	.	.
CC(C)Oc1ccc(CNC(=O)Cn2ncn3nc(-c4cccs4)cc3c2=O)cc1	/	/	.	.	/	/
CCn1c2ccccc2c2cc(NC(=O)c3ccc([N+](=O)[O-])cc3)ccc21	.	.	.	?	.	.
Cc1nn(Cc2ccccc2)c(=O)c2nn(-c3ccc(Cl)cc3)c(C)c12	.	.	8.2µM	.	.	.
COC(=O)c1c(C)oc2ccc(N(C(=O)c3ccncc3)S(=O)(=O)c3ccc(C)cc3)cc12	6.51µM	?	1.64µM	5.17µM	2.59µM	2.59µM
C(=N\Nc1ncnc2sc3c(c12)CCC3)/c1ccncc1	?	.	18.4µM	?	?	?
CCOC(=O)c1noc2ncnc(Nc3ccc(C)c(F)c3)c12	/	/	.	.	/	/
CNC[C@H](CC1CCCCC1)NC[C@H](Cc1ccccc1)NCCC12CC3CC(CC(C3)C1)C2	.	?	18µM	?	?	21µM
SMILES	SW480 rerep	MCF10A rerep	KB-V1 cytotox	KB-3-1 tox	HT1080 IDH1KD tx	HT1080NT lethal
O=c1[nH]cc(C#Cc2ccccc2)c2ncncc12	/	/	/	/	.	.
O=c1c2cnn(-c3ccccc3)c2ncn1Cc1ccccc1	.	.	21µM	.	.	.
Cn1c(=O)[nH]c2cc3ccccc3cc21	.	.	1.3µM	1.64µM	.	.
O=C(CCc1ccccc1)Nc1cc2c(cc1Cl)OCCO2	.	.	21µM	.	.	.
CCOc1ccccc1N1CCN(Cc2ccc(OC)c(OC)c2)CC1	.	.	16µM	.	.	.
Cc1c(Cl)cccc1NC(=O)Nc1c[nH]c(=O)[nH]c1=O	/	/	.	.	/	/
Cc1ccc(-c2nc3cccnc3s2)cc1NS(=O)(=O)c1ccc2c(c1)OCCO2	?	?	?	.	?	?
O=C(/C=C/c1ccncc1)c1ccc(NC(=O)c2ccccc2F)cc1	4.11µM	3.66µM	?	?	9.2µM	7.31µM
Cc1cc2nc(SCCOC(=O)Nc3ccccc3)nc(C)c2cc1C	.	.	21µM	.	.	.
O=C(NN=C1CCCC1)c1n[nH]c2c1CCCC2	?	?	.	.	?	?
O=C(OCc1ccc(Br)cc1)c1ccncc1	?	.	.	.	.	.
Cc1c(C(=O)NCc2cccc([N+](=O)[O-])c2)sc(=O)n1Cc1ccc(C(C)C)cc1	/	/	9.2µM	?	.	.
COc1cc(-c2n[nH]c(=S)n2-c2cccc(C(F)(F)F)c2)cc(OC)c1OC	.	.	23µM	.	.	.
COCCN1C(=O)N(c2ccc(OC)cc2)C(=O)C1CC(=O)Nc1cccc(F)c1 (stereo not drawn)	.	0.92µM	.	.	.	.
Cc1cccc(NC(=O)Cn2c(=O)n(CCC(=O)N3CCc4ccccc4C3)c(=O)c3ccccc32)c1	/	/	.	.	/	/
COc1cc2c(C#N)c(N3CCN(c4ccccc4OC)CC3)nc(N)c2c(N)n1	?	10µM	?	?	?	?
COc1ccccc1CNCC(=O)Nc1cc(S(=O)(=O)N2CCOCC2)ccc1Cl	.	.	?	.	.	.
COC(=O)/C=C1\SC(=Nc2ccccc2)NC1=O	?	.	.	.	.	.
N#C/C(=C\c1c(Cl)cccc1Cl)c1nc2ccccc2o1	.	?	.	.	?	.
COc1cc(C(=O)NCCNc2nc3cc(C)ccc3cc2C#N)cc(OC)c1OC	.	.	.	.	.	.
O=C1Nc2ccccc2OC1CC(=O)N1CCOCC1 (stereo not drawn)	.	.	.	.	.	.
CC(=O)NC(Nc1nc2c(s1)CCCC2)(C(F)(F)F)C(F)(F)F	4.1µM	.	.	.	.	.
COc1ccccc1C1=NC(c2ccc(F)cc2)N=C1C (stereo not drawn)	.	.	?	18µM	.	.
CC(C)(C)c1ccc(OCC(=O)Nc2ccncc2)c(Br)c1	.	14.6µM	?	?	.	.
Cc1ccc(C(=O)Nc2nnc(SCc3cc(=O)c4c(C)ccc(C)c4[nH]3)s2)cc1	/	/	.	?	/	/
Cc1ccc(Nc2nc(NCC3CC3)nc3ccsc23)c(C)c1	/	/	?	21µM	6.5µM	12µM
CC1CCCN(S(=O)(=O)c2ccc([N+](=O)[O-])cc2)C1 (stereo not drawn)	.	.	.	.	.	.

From PubChem BioAssay
